Screens from PubChem BioAssay.
An excerpt weighted towards active compounds, which were near 2.9% of everything screened.
Integrin act MD: qHTS for Activators of Integrin-Mediated Alleviation for Muscular Dystrophy | alpha7betagal myoblasts, beta-gal FDG fluorescence, 48 h | Potency, µM (series often up to 38.3 µM), for the others: top-dose activation, hits mostly activators | 350,000 compounds, 0.064% hits | AID 624291, 2012;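 also: potency is read from the fitted curve at half-maximal effect; 100% = response of the positive control SU9516; nearly all actives have a fitted effect of over 60% in size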
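Alpha7betagal+/- myoblasts (passage 13) were plated 16-24 hr, then exposed to compounds (1:260 dilution of DMSO stock) for 48 hours at 37C. After MPER lysis, β-galactosidase reporter activity was read as FDG fluorescence (ex 480/em 540) after 30 minutes.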
DRD3 agonist: qHTS of D3 Dopamine Receptor Agonist: qHTS. D(3) dopamine receptor (Homo sapiens), P35462. D3R DiscoveRx beta-arrestin cells, luminescence, 90 min. max activation, %. 410,000 compounds, 0.58% hits. AID 652048, 2013; in the data active = max activation above about 30%; also: 0% is about no effect
Target sequence (P35462 whole entry, looked up): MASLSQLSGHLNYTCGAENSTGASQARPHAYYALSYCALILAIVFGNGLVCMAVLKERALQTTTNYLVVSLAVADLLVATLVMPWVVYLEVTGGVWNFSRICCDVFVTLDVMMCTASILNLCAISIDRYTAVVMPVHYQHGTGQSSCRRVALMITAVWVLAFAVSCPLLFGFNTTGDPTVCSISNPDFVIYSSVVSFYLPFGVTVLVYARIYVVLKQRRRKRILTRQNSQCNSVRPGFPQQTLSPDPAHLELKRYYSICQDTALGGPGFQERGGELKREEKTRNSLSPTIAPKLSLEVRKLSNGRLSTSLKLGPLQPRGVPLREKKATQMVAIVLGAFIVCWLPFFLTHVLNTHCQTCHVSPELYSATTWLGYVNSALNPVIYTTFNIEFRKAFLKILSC
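Cells at 1500/well, incubated overnight, then treated with pinned compounds (dopamine as control) for 90 min at 37 degrees C. DiscoveRx reagent added for 30 - 60 minutes at room temperature; luminescence read.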
mIDH1 inhibitor: qHTS for Inhibitors of mutant isocitrate dehydrogenase 1 (IDH1): qHTS; Isocitrate dehydrogenase [NADP] cytoplasmic (Homo sapiens), O75874; IDH1-R132H enzyme, NADPH consumption, diaphorase/resazurin fluorescence; Potency, µM (titrated, usually from 76.6 µM), for inactives: at the top dose activity change, negative = inhibition, usual class: inhibitors; 390,000 compounds, 0.093% hits; also: potency is read from the fitted curve at half-maximal effect; % is scaled to controls: 0 for no effect and ±100 for the full control effect; nearly all actives have a fitted effect of over 65% in size
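IDH1-R132H (0.5 ug/mL dispensed) in pH 7.5 Tris buffer was preincubated 30 min with compound, then given a substrate mix of 0.016 mM NADPH and 2 mM alpha-KG for 80 min at room temperature; remaining NADPH was read by diaphorase/resazurin fluorescence.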
B2AR arrestin: qHTS assay of beta-arrestin-biased ligands of beta2-adrenergic receptor | Beta-2 adrenergic receptor (Homo sapiens), P07550 | beta-arrestin recruitment to beta2AR, cell-based reporter | Potency, µM (doses to about 46.1 µM), for the others: at the top dose activation, most hits filed as activators | 330,000 compounds, 0.02% hits | AID 492947, 2010;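 also: potency is read from the fitted curve at half-maximal effect; 0% = DMSO controls and full agonism = EC100 isoproterenol or metaproterenol; nearly all actives have a fitted effect of over 65% in size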
D3 antag: qHTS of D3 Dopamine Receptor Antagonist: qHTS; 360,000 compounds, 2.5% hits; D(3) dopamine receptor (Homo sapiens), P35462; D3R cells, DiscoveRx beta-arrestin luminescence, antagonist mode; hits give low values; AID 652054, 2013; max response, negative = inhibition, %; in the data active = max response below about -50%; inconclusive = no clear call, values can overlap the other calls; also: % is scaled to controls: 0 for no effect and ±100 for the full control effect
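Cells plated overnight at 1500 cells/well, then exposed to library compounds with dopamine controls for 90 minutes at 37 degrees C. DiscoveRx reagent added for 30–60 minutes at room temperature; luminescence read, quantitative HTS format.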
* hit, by the source's call; ? = inconclusive; nt = no result given. Unless noted, calls follow the shape of the dose curve; as a rule, active = well fitted curve in the direction sought with a large enough effect; inconclusive = small, poorly fitted or top-dose-only effect, or another doubt; inactive = no such curve, though single readings can be large; an effect the other way counts as inactive or inconclusive.

SMILES | Integrin act MD | DRD3 agonist | mIDH1 inhibitor | B2AR arrestin | D3 antag
O=C(NN=C1CCCC1)C1COc2ccccc2O1 (configuration not stated) | ? | 43* | -5% | 0% | -7
CCO[C@@H]1c2c(ccc3ccc(=O)oc23)OC(C)(C)[C@@H]1O | 13% | 1 | 13% | 1% | 19
Cc1cccc(C)c1C(O)c1ncc(-c2cccc3ccccc23)[nH]1 (configuration not stated) | nt | 1 | nt | nt | -76*
COC(=O)c1ccc(NC(=O)c2cn(-c3ccccc3)nc2-c2ccncc2)cc1 | -34% | -13 | 0% | 0% | -67*
COc1cc(NC(=O)c2ccc(Br)cc2)c(OC)cc1NC(=O)c1ccccc1 | -18% | 6 | -6% | 4% | 17
COc1cc2sc3ccc(-c4ccc(CN5CCOCC5)cc4)cc3c(=O)c2cc1OC | -8% | 118* | 1% | ? | 181
Cc1nc2c([nH]c3ccc(Br)cc32)s1 | 10% | 1 | 4% | 0% | -101*
O=c1cc(-c2ccccc2)n(S(=O)(=O)c2ccc3ccccc3c2)o1 | 20% | -5 | 1% | nt | -77*
O=C(/C=C/c1ccc(Br)cc1)NC(=S)NNC(=O)c1ccco1 | -27% | -10 | 6% | 0% | -84*
Cc1ccc(C(=O)NNC(=O)C2CCN(Cc3ccc(Cl)c(Cl)c3)CC2)cc1 | 11% | -31 | -4% | 0% | -16
Cc1ccc(Nc2c(-c3ccccn3)nc3cc(C)ccn23)cc1 | -70% | -32 | 1% | 3% | -88*
COc1ccc(C#Cc2c(C=O)n(C)c3ccccc23)cc1 | -40% | 24 | 3% | -1% | 27
CC1CC1c1ccc(/C=C(\C#N)C(=O)Nc2cc(Cl)ccc2Cl)o1 (configuration not stated) | 19% | -4 | 5% | -1% | 12
CCCc1cnc2c(c1SCC(=O)N(C)c1ccccc1)c(=O)n(C)c(=O)n2C | nt | -2 | -8% | nt | nt
CCOC(=O)N1CCc2c(sc3c2c(=O)n(Cc2ccccc2)c(=O)n3Cc2cccc(Cl)c2)C1 | nt | -2 | 0% | nt | nt
O=C1C=CC(=O)N1CCCCCCN1C(=O)C=CC1=O | 0% | -14 | 4% | -1% | -72*
COc1cccc(CN2CCN(c3ncccn3)CC2)c1OC | -27% | 11 | -2% | 0% | -1
Cc1cccc(CN2CCc3c([nH]c4ccccc34)C2)c1 | -13% | -15 | -3% | 4% | -90*
CC(NC(=O)C1CCN(CCOc2ccc(Cl)cc2)CC1)c1cccc2ccccc12 (configuration not stated) | nt | -17 | nt | nt | -53*
CCC(c1nnnn1Cc1cccs1)N1CCN(C(=O)c2ccco2)CC1 (configuration not stated) | -9% | 1 | -4% | 1% | -2
O=C(CSc1n[nH]c(=O)n1C1CC1)Nc1cc(Cl)ccc1Oc1ccccc1 | -60% | 32* | 11% | 0% | -18
CCOc1ccc(CNC2CCCc3ccccc32)cc1 (configuration not stated) | -44% | -22 | -4% | 0% | -51*
O=C1N[C@@H](Cc2ccccc2)C(=O)N2CCC[C@@H]12 | -13% | -7 | 2% | -1% | -16
O=C(NC1(C(F)(F)F)NC(=O)N(CCc2ccccc2)C1=O)c1ccccc1Cl (configuration not stated) | nt | -6 | 0% | nt | nt
Cc1ccc2c(c1)N(CCC(=O)NCc1ccccn1)C(=O)CO2 | 0% | -5 | 9% | 0% | -64*
O=C(Nc1ccccc1C(=O)O)c1cccc(C(=O)Nc2ccccc2C(=O)O)c1 | 4% | 30* | 23% | 0% | 102
Cc1ccc(C(=O)N/C(=C/c2ccc(N(C)C)cc2)C(=O)NCC2CCCO2)cc1 (configuration not stated) | -42% | 35* | -2% | 0% | 9
O=C(/C=C/c1cccc([N+](=O)[O-])c1)c1ccco1 | 1% | -13 | -8% | -2% | ?
CCN(CC)C(=O)[C@H]1CC(CC(=O)NCCC2=CCCCC2)C(=O)N2CCc3c([nH]c4ccc(OC)cc34)[C@]12C (some centres not stated) | -22% | 41* | 8% | 0% | 0
